# Experimental data reported in PubChem BioAssay (NCATS).
# Inconclusive results are not listed. A call without a number means that no potency is given here. Unmarked numbers belong to inactive results. The source made the active and inactive calls. Calls follow the shape of the dose curve; as a rule, active = well fitted curve in the direction sought with a large enough effect; inconclusive = small, poorly fitted or top-dose-only effect, or another doubt; inactive = no such curve, though single readings can be large; an effect the other way counts as inactive or inconclusive.
# Experiments:
# [1] = qHTS for Inhibitors of the Aldehyde Dehydrogenase Family (ALDH1A2, ALDH1A3, ALDH2, ALDH3A1) (AID 2061307); also: nearly all actives have a fitted effect of over 50% in size
# [2] = biological target: Aldehyde dehydrogenase, mitochondrial (Homo sapiens) (UniProt P05091); test: qHTS for Inhibitors of the Aldehyde Dehydrogenase Family (ALDH2) Primary screen (AID 2061308); also: nearly all actives have a fitted effect of over 55% in size
# [3] = biological target: Retinal dehydrogenase 2 (Homo sapiens) (UniProt O94788); test: qHTS for Inhibitors of the Aldehyde Dehydrogenase Family (ALDH1A2) Confirmation screens (AID 2061314); also: nearly all actives have a fitted effect of over 65% in size; also: potency is read from the fitted curve at half-maximal effect
# [4] = biological target: Retinaldehyde dehydrogenase 3 (Homo sapiens) (UniProt P47895); test: qHTS for Inhibitors of the Aldehyde Dehydrogenase Family (ALDH1A3) Primary screen (AID 2061315)
# [5] = biological target: Aldehyde dehydrogenase 1A1 (Homo sapiens) (UniProt P00352); test: qHTS for Inhibitors of the Aldehyde Dehydrogenase Family (ALDH1A1) Confirmatory screens (AID 2061316); also: nearly all actives have a fitted effect of over 65% in size; also: potency is read from the fitted curve at half-maximal effect
# [6] = biological target: Retinaldehyde dehydrogenase 3 (Homo sapiens) (UniProt P47895); test: qHTS for Inhibitors of the Aldehyde Dehydrogenase Family (ALDH1A3) Confirmatory screens (AID 2061311); also: nearly all actives have a fitted effect of over 60% in size; also: potency is read from the fitted curve at half-maximal effect
# [7] = BET inhibitor-based combinations targeting novel dependencies in MECOM-rearranged (r) AML: SET-2 cell line (AID 2202231); details: SET-2 AML cells viability, CellTiter-Glo luminescence, 48 h; viability: stronger effect = lower value, series mostly up to about 46 µM; also: nearly all actives have a fitted effect of over 35% in size
# Outline: (§1)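 Cells were plated at 500 per well and exposed to an 11-point dose series of each drug for 48 hr. Viability was measured by CellTiter-Glo luminescence, normalized to DMSO and empty-well controls, and summarized as AUC and per-cell-line Z-AUC.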
# [8] = BET inhibitor-based combinations targeting novel dependencies in MECOM-rearranged (r) AML: MV-4-11 cell line (AID 2202233); also: nearly all actives have a fitted effect of over 45% in size; also: potency is read from the fitted curve at half-maximal effect
# Outline: (§2)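 Activity is given as area under the curve and as Z-AUC, mean-centred within each cell line. It comes from 11-point dose curves normalized to DMSO and empty wells. CellTiter-Glo luminescence was read after 48 hr drug exposure of 500 cells/well.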
# [9] = BET inhibitor-based combinations targeting novel dependencies in MECOM-rearranged (r) AML: UCSD-AML1 cell line (AID 2202235); also: series mostly up to about 46 µM; nearly all actives have a fitted effect of over 40% in size
# Outline: as §2
# [10] = BET inhibitor-based combinations targeting novel dependencies in MECOM-rearranged (r) AML: AML-191 cell line (AID 2202236; also: nearly all actives have a fitted effect of over 35% in size)
# Outline: as §1
# [11] = BET inhibitor-based combinations targeting novel dependencies in MECOM-rearranged (r) AML: AML-194 cell line (AID 2202237; also: nearly all actives have a fitted effect of over 40% in size)
# Outline: as §1
# [12] = BET inhibitor-based combinations targeting novel dependencies in MECOM-rearranged (r) AML: OCI-AML3 cell line (AID 2202232); details: Potency: OCI-AML3 viability; also: series mostly up to about 46 µM; nearly all actives have a fitted effect of over 35% in size
# Outline: as §1
# [13] = BET inhibitor-based combinations targeting novel dependencies in MECOM-rearranged (r) AML: HNT-34 cell line (AID 2202234); also: nearly all actives have a fitted effect of over 35% in size
# Outline: as §2
compound,measurement,setting,value
Cc1cc(-c2nnc3n2CCCC3)c(C)n1-c1ccccc1,Potency,[1],inactive
same,Potency,[2],inactive
same,Potency,[3],inactive
same,Potency,[4],inactive
same,Potency,[5],11.3 µM (active)
N#Cc1nc(-c2ccc(COc3ccccc3)o2)oc1N1CCN(c2ccccc2)CC1,Potency,[6],inactive
Cc1ccc(-n2c(C)cc(-c3nnc4n3CCCCC4)c2C)cc1,viability,[7],104%
same,Potency,[8],23.5 µM (active)
same,Potency,[9],inactive
same,Potency,[10],inactive
same,Potency,[11],inactive
NCC(=O)Nc1cncc(-c2nn3c(=O)cc(N4CCNCC4)nc3s2)c1,viability,[7],111%
same,Potency,[12],inactive
same,Potency,[8],inactive
same,Potency,[13],inactive
same,Potency,[9],inactive
same,Potency,[10],inactive
same,Potency,[11],inactive
O=C(O)c1ccc2c(c1)C(=O)N(CCc1ccc(O)cc1)C2=O,Potency,[1],inactive
same,Potency,[6],inactive
same,Potency,[3],inactive
same,Potency,[4],inactive
same,Potency,[5],inactive
COc1cccc(S(=O)(=O)N2CCC3(CC2)CC(CC(=O)NC2CC2)CCO3)c1 (stereo not given),Potency,[1],inactive
same,Potency,[6],inactive
Cc1cc(C)nc(NC(=S)N2CCN(c3ccc4cn(C)nc4c3)CC2)c1,Potency,[1],inactive
same,Potency,[6],15.9 µM (active)
same,Potency,[3],12.7 µM (active)
same,Potency,[4],inactive
same,Potency,[5],7.12 µM (active)
Cc1ccc(S(=O)(=O)Nc2cnccc2C(=O)Nc2nc(C(=O)O)cs2)cc1,Potency,[1],inactive
same,Potency,[6],20.1 µM (active)
same,Potency,[3],inactive
same,Potency,[4],inactive
O=C(Cc1ccc(F)cc1)Nc1cccc(-c2nc3cccnc3s2)c1,Potency,[1],inactive
same,Potency,[6],inactive
same,Potency,[3],inactive
same,Potency,[5],inactive
Cc1nc(C(C)Nc2ncnc3ccc(-c4ccc5c(c4)OCO5)cc23)cs1 (stereo not given),Potency,[1],inactive
same,Potency,[6],inactive
same,Potency,[3],inactive
same,Potency,[4],inactive
CC(=O)N1CCN(c2ccc(NCc3ccc4c(c3)OCO4)cc2)CC1,Potency,[1],8.96 µM (active)
same,Potency,[6],11.3 µM (active)
same,Potency,[3],8.96 µM (active)
O=C(C1CCN(Cc2ccccc2-c2ccccc2F)CC1)N1CCN(Cc2ccccc2)CC1,Potency,[1],inactive
same,Potency,[6],inactive
same,Potency,[3],inactive
COc1ccc(-n2c(C)c(C(C)=O)c3cc(OC(=O)COc4ccccc4)ccc32)cc1,Potency,[1],inactive
same,Potency,[6],inactive
same,Potency,[3],inactive
same,Potency,[5],inactive
CCOC(=O)c1[nH]c2c(c1C)C(=S)CC(c1ccco1)C2 (stereo not given),Potency,[1],8.96 µM (active)
same,Potency,[6],12.7 µM (active)
same,Potency,[3],12.7 µM (active)
same,Potency,[4],inactive
same,Potency,[5],2.01 µM (active)
COc1ccc(C2=NN(CC(=O)NCCc3ccc(OC)c(OC)c3)C(=O)CC2)cc1,Potency,[1],inactive
same,Potency,[6],inactive
same,Potency,[3],inactive
Oc1cc2c(cc1CN1CCN(c3ncccn3)CC1)OCO2,Potency,[1],7.12 µM (active)
same,Potency,[6],10.1 µM (active)
same,Potency,[3],2.01 µM (active)
same,Potency,[5],5.65 µM (active)
Cc1ccc(-c2cc(C(=O)NCc3cccc(F)c3)nn3cnnc23)cc1,Potency,[1],8.91 µM (active)
same,Potency,[6],8.91 µM (active)
same,Potency,[3],inactive
COc1cccc(-c2cccc(C(=O)N3CCN(C(=O)c4ccc(C)cc4)CC3)c2)c1,Potency,[1],inactive
same,Potency,[6],inactive
same,Potency,[3],inactive
same,Potency,[5],8.14 µM (active)
CN(C)c1ccc(-c2cc[nH]c(=O)c2N)cc1,Potency,[1],12.7 µM (active)
same,Potency,[6],20.1 µM (active)
same,Potency,[3],0.225 µM (active)
same,Potency,[4],inactive
same,Potency,[5],4 µM (active)
CN(C)c1cccc(-c2cnc(N3CCC(c4ncc[nH]4)CC3)s2)c1,Potency,[1],10.1 µM (active)
same,Potency,[6],4 µM (active)
same,Potency,[3],inactive
same,Potency,[4],inactive
same,Potency,[5],0.201 µM (active)
CCN(CC)CC(=O)c1c(C)n(C)c2ccc(OC)cc12,Potency,[1],inactive
same,Potency,[6],inactive
same,Potency,[3],inactive
same,Potency,[5],inactive
CC(=O)Nc1sc2c(c1-c1csc3ccccc13)CCNC2,Potency,[1],inactive
same,Potency,[6],inactive
same,Potency,[3],15.9 µM (active)
same,Potency,[4],inactive
NC(=O)C1CCN(c2nc(-c3ccc4ccccc4c3)cs2)CC1,Potency,[1],5.65 µM (active)
same,Potency,[6],inactive
same,Potency,[3],inactive
same,Potency,[4],inactive
COc1ccc(C(=O)N(Cc2ccco2)Cc2ccco2)c(O)c1,Potency,[1],0.891 µM (active)
same,Potency,[6],inactive
same,Potency,[3],17.9 µM (active)
same,Potency,[4],inactive
same,Potency,[5],7.12 µM (active)
COc1cc(NS(=O)(=O)c2cccc([N+](=O)[O-])c2)c2ncccc2c1,Potency,[1],11.3 µM (active)
same,Potency,[6],5.65 µM (active)
same,Potency,[3],3.18 µM (active)
COc1ccc(C2=Nn3c(nnc3-c3ccccc3OC)SC2)cc1OC1CCCC1,Potency,[1],15.8 µM (active)
same,Potency,[6],22.4 µM (active)
same,Potency,[3],6.34 µM (active)
same,Potency,[4],inactive
COc1ccc(-c2nc(CCNC(=O)c3c(F)cccc3Cl)cs2)cc1,Potency,[1],inactive
same,Potency,[6],inactive
same,Potency,[3],inactive
same,Potency,[5],inactive
CC(=O)c1ccc(N2CCN(C(=O)CCS(=O)(=O)c3ccc4c(c3)oc(=O)n4C)CC2)cc1,Potency,[1],inactive
same,Potency,[6],16.2 µM (active)
O=C1Cc2cc(S(=O)(=O)N3CCNCC3)ccc2N1,Potency,[1],inactive
same,Potency,[6],inactive
same,Potency,[3],17.9 µM (active)
same,Potency,[4],inactive
CN1CCN(c2ccc(NC(=O)CN(C)Cc3c(O)ccc4ccccc34)cc2)CC1,Potency,[1],7.12 µM (active)
same,Potency,[6],22.5 µM (active)
same,Potency,[3],7.12 µM (active)
same,Potency,[4],inactive
same,Potency,[5],5.04 µM (active)
